From PubChem
A selection: hits, their analogues and other compounds. The true share with any hit is near 12%.
BAZ2B inh – BAZ2B (human) inhibition | Q9UIF8 | AlphaScreen BAZ2B-H3K14Ac peptide displacement | AID 504333 | Potency, µM (doses to about 114 µM), without a hit: top-dose activity change, negative = inhibition, most hits filed as inhibitors | 360,000 tested, 4.4% active; further: on the % scale 0 is the no-effect control and ±100 the full control effect; nearly all actives have a fitted effect of over 60% in size
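BAZ2B (50 nM) with biotin-H3(5-23)K14Ac peptide (50 nM) in PBS pH 7.4, 0.01% Tween-20, preformed 30 min, then compound 30 min at room temperature; top concentration 110uM. AlphaScreen streptavidin donor/nickel chelate acceptor beads (10 ug/mL final), 20 min dark, signal read.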
G9a block – G9a (human) methyltransferase inhibition. Q96KQ7. G9a H3K9 monomethylation, AlphaScreen, 2 h. Potency, µM (top dose mostly 102 µM), for inactives: at the top dose activity, negative = inhibition, most hits filed as inhibitors. 350,000 tested, 8.8% active; further: on the % scale 0 is the no-effect control and ±100 the full control effect; nearly all actives have a fitted effect of over 75% in size
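AlphaScreen read-out: biotin-H3K9 peptide (500 nM) methylation by 20 nM enzyme with 20 uM SAM, 2 h at room temperature after 15 min compound preincubation; anti-monomethyl H3K9 antibody plus donor/acceptor beads, 10 min dark.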
L3MBTL1 inh – L3MBTL1 (human) inhibition; Q9Y468; AlphaScreen L3MBTL1–H3K9me1 peptide binding; Potency, µM (top dose mostly 57.1 µM), for the others: at the top dose activity, negative = inhibition, hits mostly inhibitors; 230,000 tested, 0.66% active; AID 485360; further: on the % scale 0 is the no-effect control and ±100 the full control effect; nearly all actives have a fitted effect of over 60% in size
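AlphaScreen proximity signal between nickel-chelate acceptor and streptavidin donor beads (final 10 ug/mL) reports binding of 50 nM L3MBTL1 to 75 nM biotin-H3 K9me1 peptide; complex incubated with compounds 30 min at room temperature; cefsulodin titration as control.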
JMJD2A Tudor – JMJD2A Tudor domain (human) inhibition. O75164. Potency, µM (titrated, usually from 114 µM), inactives show at the highest dose activity change, negative = inhibition, hits mostly inhibitors. 390,000 tested, 4.4% active. AlphaScreen JMJD2A-Tudor / H3K4me3 peptide binding; further: on the % scale 0 is the no-effect control and ±100 the full control effect; nearly all actives have a fitted effect of over 50% in size
Target sequence (O75164 whole entry, looked up, the tested form may be a part): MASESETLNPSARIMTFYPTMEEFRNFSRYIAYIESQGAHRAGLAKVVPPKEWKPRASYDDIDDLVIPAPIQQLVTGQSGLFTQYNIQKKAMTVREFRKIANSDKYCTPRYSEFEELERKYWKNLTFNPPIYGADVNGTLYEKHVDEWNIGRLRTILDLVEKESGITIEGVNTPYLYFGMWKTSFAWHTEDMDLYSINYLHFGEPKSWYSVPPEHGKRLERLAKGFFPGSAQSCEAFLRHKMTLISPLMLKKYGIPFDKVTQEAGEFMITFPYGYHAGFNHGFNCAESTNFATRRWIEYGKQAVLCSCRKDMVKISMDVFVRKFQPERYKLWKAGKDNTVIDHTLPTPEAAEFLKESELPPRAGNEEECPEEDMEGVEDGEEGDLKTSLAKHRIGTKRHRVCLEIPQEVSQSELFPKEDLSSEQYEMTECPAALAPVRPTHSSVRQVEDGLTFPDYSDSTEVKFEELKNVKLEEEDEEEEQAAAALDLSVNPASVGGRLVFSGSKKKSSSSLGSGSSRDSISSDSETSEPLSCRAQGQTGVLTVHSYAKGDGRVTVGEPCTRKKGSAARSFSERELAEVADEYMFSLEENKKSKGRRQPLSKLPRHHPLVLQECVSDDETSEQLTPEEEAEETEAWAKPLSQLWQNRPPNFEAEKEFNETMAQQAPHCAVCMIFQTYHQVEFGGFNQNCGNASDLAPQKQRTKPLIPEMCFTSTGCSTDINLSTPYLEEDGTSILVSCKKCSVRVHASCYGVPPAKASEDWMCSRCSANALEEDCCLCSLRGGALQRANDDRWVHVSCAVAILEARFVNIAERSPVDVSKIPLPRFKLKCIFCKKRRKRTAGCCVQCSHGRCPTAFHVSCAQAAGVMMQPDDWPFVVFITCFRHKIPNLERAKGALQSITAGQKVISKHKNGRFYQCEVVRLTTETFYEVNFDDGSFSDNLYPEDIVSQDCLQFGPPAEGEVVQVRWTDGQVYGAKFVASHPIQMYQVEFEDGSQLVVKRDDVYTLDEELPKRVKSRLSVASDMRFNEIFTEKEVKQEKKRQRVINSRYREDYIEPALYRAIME
HP1b binding inh – inhibitors of HP1-beta chromodomain binding to methylated histone tails; P83916; AlphaScreen HP1-beta / biotin-H3K9me3 peptide binding; Potency, µM (titrated, usually from 114 µM), without a hit: at the highest dose activity change, negative = inhibition, hits mostly inhibitors; 390,000 tested, 0.56% active; AID 540317; further: nearly all actives have a fitted effect of over 70% in size
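AlphaScreen: HP1-beta (50 nM) preformed 30 min with biotin-H3(1-18)K9me3 peptide (50 nM) in PBS pH 7.4, 0.01% Tween-20. Compound added for 30 min at RT, then streptavidin donor/nickel chelate acceptor beads (10 ug/mL) for 30 min.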
Sfp PPTase inh – inhibitors of Bacillus subtilis Sfp phosphopantetheinyl transferase | AID 1490 | 310,000 tested, 3.5% active | Biochemical Sfp PPTase activity, qHTS | Potency, µM, for inactives: largest response in the series, negative = inhibition, usual class: inhibitors | Q9F4F7;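 further: the enzyme is Sfp with the accession as filed and its product quenches rhodamine fluorescence; 0% = enzyme reaction without inhibitor and -100% = no enzyme wells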
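Sfp 15 nM + cpd, 15 min RT; start w/ rhodamine-CoA 5 uM, BHQ-2-YbbR 12.5 uM (final); 50 mM Hepes pH 7.6, 10 mM MgCl2, 0.01% NP-40, 0.01% BSA; read 525/598 nm at 0 and 30 min.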
Numbers without * were called inactive; u = inconclusive; x = not tested or not shown; [ ] = remark or other dose. The call rests on the fitted dose curve; in most records, active means well fitted curve in the direction sought with a large enough effect; inconclusive means small, poorly fitted or top-dose-only effect, or another doubt; inactive means no such curve, though single readings can be large; an effect the other way counts as inactive or inconclusive. Potency means the concentration at half of the fitted maximal effect.

SMILES | BAZ2B inh | G9a block | L3MBTL1 inh | JMJD2A Tudor | HP1b binding inh | Sfp PPTase inh
N#CC1=C2SCN(C3CCCCC3)CN2C(=O)CC1c1c(F)cccc1Cl (stereo unspecified) | x | 2.8µM* | x | 22µM* | u | x
CC(=O)c1ccc(NC(=O)C2CCC(CNS(=O)(=O)c3cccc4nsnc34)CC2)cc1 (stereo unspecified) | -26% | -27%[59 µM] | x | -18% | 26% | x
Cc1[nH]c2ccc(F)cc2c1CCN(Cc1cccnc1)C(=S)Nc1cccc(F)c1 | 32µM* | u | -5% | u | 0% | 19%
CNCC(=O)NCC(=O)N[C@@H](Cc1ccccc1)C(=O)N[C@@H](CC(C)C)C(=O)O | x | 9%[59 µM] | x | x | x | 5%
Cc1cc(N=Nc2ccc(Cl)cc2)cc(CN2CCOCC2)c1O | 10µM* | 7.9µM* | u | 16µM* | 40µM* | -2%
COc1ccccc1C(=O)C1CCCN(C(=O)c2cn3cc(Cl)ccc3n2)C1 (stereo unspecified) | -26% | 28µM* | 5% | -6% | 34% | 8%
Cc1nn(-c2cccc(Cl)c2)c2c1C(c1ccncc1)C(C#N)=C(N)O2 (stereo unspecified) | 40µM* | u | -27% | 79µM* | u | -9%
O=C(CS(=O)c1ccc(C(F)(F)F)cc1[N+](=O)[O-])Oc1ccccc1 (stereo unspecified) | u | 50µM* | x | -17%[11.4 µM] | -37% | 13%
O=S1(=O)c2ccccc2N(Cc2ccc(Cl)cc2F)c2ccccc21 | -14% | 10%[59 µM] | x | -16% | 28% | x
Cc1nc2sc(C(c3ccc(F)cc3)N3CCOCC3)c(O)n2n1 (stereo unspecified) | 7% | 0%[12.7 µM] | 7% | -2% | 30% | 7%
O=C(NCc1ccccn1)c1cccc([N+](=O)[O-])c1 | -1% | x | -3% | -19% | 19% | 1%
CC(C)C[C@@H](CC(=O)N[C@@H](CCC(=O)O)CC(=O)O)NC(=O)[C@@H]1CNCC[C@H]1NC(=O)C[C@@H](NC(=O)C[C@H](Cc1ccccc1)NC(=O)[C@@H]1CNCC[C@H]1N)C(C)C | x | x | x | x | x | -11%
CCOC(=O)c1c(NC(=O)COc2cccc(C)c2C)sc2c1CCCCC2 | 2% | 11µM* | x | -11% | -11% | x
CCS(=O)c1scc(-c2ccc(Cl)cc2)c1C#N (stereo unspecified) | 2% | 50µM* | 2% | -3% | 27% | 11%
CCc1ccc(NC(=O)CN(c2ccc(Cl)cc2)S(=O)(=O)c2ccsc2C(=O)OC)cc1 | u | 1%[59 µM] | x | -15% | 72% | x
CCOC(=O)c1c(NC(=O)C2CC(Cl)=CCC2C(=O)O)sc2c1CCCCC2 (stereo unspecified) | 50µM* | 45µM* | x | u | -6% | -12%
COc1ccc(Br)c2c1-c1nc(NC(=O)c3cccc(C)c3)sc1C2 | u | u | x | u | -7% | x
Cc1ccc(-c2nc(=S)c3c(n2CC2CCCO2)CC(C)(C)OC3)cc1 (stereo unspecified) | 32% | 17%[12.7 µM] | x | -3% | 18% | -11%
CCN1C(=O)N/C(=C/c2ccc(C)o2)C1=O | -35% | u | -16% | -31% | 17% | -97%
COc1ccccc1NC(=S)NCCSc1ccc(Cl)cc1 | -30% | -4% | -17% | -2% | 36% | 5%
COc1ccc(C(=O)NCc2ccc3c(c2)CCN3C(=O)c2ccc(Cl)cc2)c(OC)c1 | -16% | -19%[59 µM] | x | u | 19% | x
CSCC[C@H](NC(=O)C1CCN(S(=O)(=O)c2ccc(C)cc2)CC1)C(=O)NC1CCS(=O)(=O)C1 (stereo partly specified) | -4% | 56µM* | -9% | -14% | 23% | 1%
Cc1oc(-c2ccccc2F)nc1CS(=O)(=O)CC(=O)N1CCN(Cc2ccccc2)CC1 | -22% | 50µM* | 7% | -20% | 11% | 16%
CCCOc1cc(N(CC)CC)ccc1/C=C(/C#N)c1nc2ccc(C)cc2[nH]1 | u | 20µM* | -11% | -29% | 1% | u
CCN(CC)S(=O)(=O)c1ccc(C(=O)Nc2nnc(C(C)C)s2)cc1 | -5% | 35µM* | -8% | -29% | 25% | 11%
SMILES | BAZ2B inh | G9a block | L3MBTL1 inh | JMJD2A Tudor | HP1b binding inh | Sfp PPTase inh
COc1ccc(N=C2NC(=O)/C(=C\C=C\c3ccco3)S2)cc1 | 28µM* | 7.1µM* | 32µM* | 20µM* | 22µM* | u
COc1ccc(CNC(=O)CCC(=O)Nc2cccnc2)cc1 | 1% | 40µM* | 11% | -3% | 42% | 12%
Cc1ccc(/C=C/C(=O)c2c(C)cc(C)[nH]c2=O)cc1 | 6% | -4%[59 µM] | -1% | -17% | -1% | 6%
CCc1cccc(NC(=O)c2c(N3CCCC3=O)c3cc(C)ccc3n2C)c1 | u | -33%[59 µM] | x | -17% | 24% | x
Cc1cc(C)n(CCc2nc(-c3ccc(C)o3)cs2)n1 | u | u | x | 79µM* | u | 8.9µM*
O=C(O)c1cccc([N+](=O)[O-])c1C(=O)Nc1nc2ccccc2s1 | -14% | 79µM* | 16% | 3% | 12% | 1%
CC(=O)c1c[nH]c(C(=O)Nc2ccc(N3CCCCCC3)cc2)c1 | 35µM* | -12%[2.33 µM] | -18% | 35µM* | u | x
COc1ccccc1CNC(=O)C(=O)NCC(c1cccnc1)N1CCN(c2ccccc2)CC1 (stereo unspecified) | -7% | -6%[59 µM] | x | -20% | 10% | x
COc1cc2c(cc1OC)CN(C(=S)Nc1cccc(Cl)c1C)CC2 | -5% | -6% | -5% | -13% | 15% | 11%
CCc1ccc(NC(=O)CC2C(=O)N(c3cccc(C)c3)C(=O)N2CCC(C)C)cc1 (stereo unspecified) | -8% | -6%[59 µM] | x | -20% | 13% | x
Cc1cccc(OCCCC(=O)Nc2ccc(Br)cc2)c1 | 11% | 9% | 32% | 18% | 52% | 12%
O=C1C2=C(C(=O)c3ccccc31)C1O[C@](c3ccsc3)(Cc3c1ccc1ccccc31)O2 | 11µM* | -45%[2.33 µM] | x | x | x | -22%
Cc1ccc(OCCn2nnc3sc4c(c3c2=O)CCC(C)C4)cc1 (stereo unspecified) | 21% | u | x | 33% | 81% | x
Cc1cc(C)c2c(NC(=O)c3ccccc3Cl)c(C(=O)NCc3ccc(Cl)cc3)sc2n1 | u | -6%[59 µM] | x | -25% | -6% | x
CCn1c(CC(=O)Nc2ccc(Cl)c(Cl)c2)nnc1SCc1ccc(Cl)cc1 | -4% | -8%[59 µM] | 0% | -17% | 13% | 9%
CN(C)CC(C(=O)c1ccccc1)c1ccccc1 (stereo unspecified) | 11% | -6%[12.7 µM] | 14% | 5% | 58% | -14%
Cc1cc(C)c(S(=O)(=O)/N=C2\C=C(Nc3ccc(C(=O)O)cc3)C(=O)c3ccccc32)c(C)c1 | 8.9µM* | 10µM* | x | 32µM* | u | 50µM*
O=C(Nc1ccc2c(c1)OCO2)C1CCCN(c2nc3ccccc3s2)C1 (stereo unspecified) | -35% | 3.2µM* | -3% | -25% | -5% | -7%
CC1=C(C#N)C(=O)OC(C)(C)C1 | 9% | 13µM* | -1% | 5% | 38% | -4%
